Among the data in PubChem BioAssay AID540308 (The Scripps Research Institute Molecular Screening Center, 2011) are activation values, retold here.

About 3,500 (0.97%) of roughly 360,000 compounds were called active. For the sample, actives were picked, then their nearest neighbours and some compounds at random. A number with no mark means an inactive call.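 The calls were made as follows: active = activation above a per-plate cutoff, the mean activation of sample wells on that plate plus 3 SD (cut at about 8% in these data); inactive = the rest.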

The target of the assay is Melanocortin receptor 4 (Homo sapiens) (UniProt P32245). Nature of the assay: MC4R agonists recruiting beta-arrestin, primary screen, cell-based, luminescence, agonist arm of biased-ligand search (AID 540308). Conditions: U2OS MC4R beta-arrestin complementation, at 8.9 µM, stronger effect = higher value, percent of melanotan II response, DMSO zero.
Melanocortin receptor 4 (Homo sapiens), sequence (P32245 whole entry, looked up): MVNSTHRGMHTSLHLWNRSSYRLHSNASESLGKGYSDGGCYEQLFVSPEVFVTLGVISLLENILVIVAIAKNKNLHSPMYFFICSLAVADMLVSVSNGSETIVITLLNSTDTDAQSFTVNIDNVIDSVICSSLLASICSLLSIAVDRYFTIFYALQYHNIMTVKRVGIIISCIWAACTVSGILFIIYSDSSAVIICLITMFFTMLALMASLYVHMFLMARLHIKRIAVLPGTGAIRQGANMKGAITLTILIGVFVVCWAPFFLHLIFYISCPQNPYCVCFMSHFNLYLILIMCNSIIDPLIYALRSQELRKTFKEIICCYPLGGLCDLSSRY
Consider `CCOC(=O)N/N=C/c1cn(Cc2ccccc2Cl)c2ccccc12`, for which the activation is -2.13%. For `COc1ccc(CCNC(=O)Nc2ccc3c(c2)c(=O)n(C)n3C)cc1OC` the value was 1.3%. Consider `Cc1ccc(Cc2cnc(N)s2)o1`, for which the activation was 0.06%. As to `CCNC(=O)C1(C)CCCN1C(=O)c1ccc(N(C)C)cc1` (stereo unspecified), the activation was -0.82%. In the case of `Cc1cc(C)cc(C(=O)OCC(=O)NCCNC(=O)COC(=O)c2cc(C)cc(C)c2)c1`, the activation was 12% (active).

Regarding `O=C(NCCNc1ccc([N+](=O)[O-])cc1)c1cccc2c(Br)cccc12`, the activation was 8.32% (active). For `COc1ccccc1CNc1nc(Nc2ccccc2Cl)c2sccc2n1` the value was 0.15%. The value for `COc1ccc(S(=O)(=O)N2CCCCC2c2cc(C(=O)NCc3ccc(F)cc3)no2)cc1` (stereo unspecified) was -0.38%. For `Cn1nnnc1SCC(=O)Nc1sccc1C(N)=O` the value was 0.49%. Consider `Cc1nn(-c2ccccc2)c(Cl)c1/C=N/NC(=O)c1nn(C)cc1[N+](=O)[O-]`, for which the activation was -2.85%.

Take `Cc1ccc2nc(-c3ccncc3)cc(C(=O)Nc3ccc(OC(F)F)cc3)c2c1`: the activation is 13.6% (active). For `COc1ccc(S(=O)(=O)NC(=O)C2(C)CCN2C(=O)c2ccccc2CCc2ccccc2)cc1` (stereo unspecified) the value was -2.22%; for `O=C(NCCCNC(=O)c1ccccc1Cl)c1cnccn1`, 0.85%; for `Cc1ccc(-c2csc(SCC(=O)Nc3cc(C)on3)n2)cc1`, 12.5% (active). The value for `Cc1ccc(C(=O)NC(=S)Nc2ccc(N3CCOCC3)cc2)cc1` was -0.72%. For `NC(=O)Nc1ccc(C(=O)OCC(=O)NC2CCCc3ccccc32)cc1` (stereo unspecified) the value was -2.32%. In the case of `CC1(C(=O)NS(=O)(=O)c2ccccc2Cl)CCN1C(=O)c1cccc(F)c1` (stereo unspecified), the activation was -0.15%.

Regarding `Cc1ccc(NS(=O)(=O)c2cc3c(cc2Br)NC(=O)CO3)cc1C`, the activation is 1.67%. For the compound `CC(C)(C(=O)N1CCC1(C)C(=O)NS(=O)(=O)c1ccc(Br)cc1)c1ccccc1` (stereo unspecified), the activation was -0.16%.

Consider `COc1ccc(NC(=O)c2cc(-c3cc(OC)c(OC)c(OC)c3)nc3ccccc23)c(OC)c1`, for which the activation was 1.47%. For `CC1(C(=O)NS(=O)(=O)c2cccc(F)c2)CCN1C(=O)Cc1ccc(Cl)cc1Cl` (stereo unspecified), the activation is -2.74%. For `COc1cccc(NC(=O)C2(C)CCN2C(=O)CCC2CCCC2)c1` (stereo unspecified) the value was 2.96%; for `CC(=O)Nc1cccc(-c2cc(NC=O)c3ncc(-c4ccc(F)c(Cl)c4)n3c2)c1`, 5.15%; for `CCOc1ccc(CNC(=O)C2CCCN(c3nnc(C)c4c(C)n(-c5ccccc5)nc34)C2)cc1` (stereo unspecified), 5.34%.

Regarding `COc1ccc(NC(=O)C2(C)Cc3c(-c4ccc(C(N)=O)cc4)ccnc3O2)cc1` (stereo unspecified), the activation was 0.47%. As for `C=CCN(CC=C)S(=O)(=O)c1ccc(C(=O)Nc2nc3c(s2)CCc2ccccc2-3)cc1`, the activation was 1.77%. For `O=C(Nc1ccc(Cl)cc1)c1csc([C@H]2C[C@H](O)[C@@H](CO)O2)n1` the value was -0.15%; for `Fc1ccccc1/C=N/Nc1cc(N2CCCCC2)ncn1`, 12.1% (active). For `O=C(CCCCCN1C(=O)c2cccc3cccc(c23)C1=O)NCc1ccco1` the value was 19.2% (active). For `COc1ccc2ccccc2c1CNc1nnnn1C` the value was -2.85%; for `CCc1nc2c(OCCOc3ccc(F)cc3)cccn2c1N(C)C(=O)c1ccccc1F`, 0.11%; for `Cc1ccsc1/C=N/NC(=O)Cc1cc(=O)[nH][nH]1`, -1.77%. For the compound `O=C(NCc1cccnc1)c1cc(C2CCCN(C(=O)C3CCCCC3)C2)on1` (stereo unspecified), the activation is 0.25%. In the case of `CNc1cc(-c2c(OC)cccc2OC)ncn1`, the activation was 0.41%.

In the case of `Cc1cccc(NC(=O)Nc2cccc(Oc3c(F)c(F)c(F)c(F)c3F)c2)c1`, the activation was 15.8% (active).

Consider `CCOC(=O)C1CCCN(C(=O)c2ccc(N(C)C)cc2)CC1` (stereo unspecified), for which the activation was -0.51%. For `Cc1ccc(NC(=O)CCNS(=O)(=O)c2ccc3c(c2)oc(=O)n3C)cc1C` the value was -0.21%; for `COCCNc1ncnc2c1ncn2[C@H]1CN(CCN2CCOCC2)C[C@@H](CO)O1`, -1.53%; for `COc1ccc(NC(=O)CN(C)C(=O)c2cc(-c3ccc(C)o3)nc3ccccc23)cc1`, -0.83%. Turning to `COc1ccc(-n2nnc3c(=O)n(CC(=O)OCc4ccccc4)cnc32)cc1`, the activation was 1.74%.

In the case of `O=C(NC(c1ccc(-c2ccccc2)cc1)c1cnccn1)C1CCN(CCOc2ccc(Cl)cc2Cl)CC1` (stereo unspecified), the activation is 18% (active).

In the case of `Cc1ccccc1CN1CCC(C(=O)Nc2ccc(Oc3cccnc3)cc2)CC1`, the activation was -3.23%. The value for `CC(c1ccco1)N(C(=O)Nc1ccccc1)C1CCCCC1` (stereo unspecified) was -3.36%; that for `CSc1ccccc1OCc1cc(C(=O)N2C[C@H]3CC[C@H]2C3)no1` was -3.22%; that for `COc1ccc(NC(=O)c2cc(-c3ccc(C)o3)nc3ccccc23)cc1` was 9.46% (active). The value for `Cc1ccc(-n2c(SCC(=O)Nc3ccc4c(c3)OCO4)nnc2-c2ccccn2)cc1` was 1.14%.

Consider `COc1cc(/C=C(\C#N)C(=O)Nc2ccc3ccccc3c2)c([N+](=O)[O-])cc1OC`, for which the activation was 20.1% (active). The value for `CCCNS(=O)(=O)c1ccc2c(c1)CCCN2C(C)=O` was -3.18%; that for `CCc1nc2c(OCCOc3ccccc3)cccn2c1N(C=O)Cc1ccc(OC)cc1` was -1.25%; that for `COc1ccc(C(=O)N2CCCCC2c2cc(C(=O)Nc3ccccc3)no2)cc1` (stereo unspecified) was -1.46%. For `CCOC(=O)C1=C(O)/C(=C/c2ccc(OCC(=O)Nc3ccc(C)cc3)cc2)N=C1C` the value was 16.8% (active); for `COc1cc(C(O)c2nc(-c3cnn(C)c3)cs2)ccc1F` (stereo unspecified), -1.52%. The value for `COc1ccc(N2CCN(C(=O)CCc3nc(-c4ccc(C)cc4)no3)CC2)cc1` was -1.45%; that for `CCc1nnc(NC(=O)CSCc2cc(=O)n3cc(C)sc3n2)s1` was -1.4%. Regarding `S=C(Nc1ccccc1)Nc1ccc2ccccc2c1`, the activation is 0.79%.

Turning to `CCCCNc1c(-c2cccc(Sc3ccc(OC)cc3)c2)nc2ccccn12`, the activation was 13.9% (active). The value for `CN(CC(=O)Nc1ccc(Cl)cc1)C(=O)c1ccc(COc2ccccc2)cc1` was 23.3% (active); that for `CC1(C(=O)NS(=O)(=O)C2CC2)CCCN(C(=O)CSc2ccccc2)C1` (stereo unspecified) was 0.3%; that for `O=C(NCc1cccnc1)c1cc(C2CCCCN2C(=O)CCc2ccccc2)on1` (stereo unspecified) was -1.7%. For `COc1cccc(NC(=O)Nc2ccc(F)cc2)c1` the value was 1.45%. For `CC(=O)Nc1ccc(-c2cn3cccnc3n2)cc1`, the activation was -2.81%. The value for `CCOC(=O)c1c(NC(=O)C2CCN(S(=O)(=O)c3ccc(Cl)cc3)CC2)sc2c1CCCC2` was 2.72%. The value for `CN(C)C(=O)c1cccc(-c2cnc3c(NC=O)cc(-c4ccc(F)cc4)cn23)c1` was 11.3% (active). For `O=C(COC(=O)CNC(=O)c1ccco1)Nc1ccc(F)cc1` the value was -0.58%; for `CCCNC(=O)C1(C)CCCN(C(=O)c2oc3ccccc3c2C)C1` (stereo unspecified), -0.51%; for `O=C(NCCN1CCOCC1)c1ccccc1N1C(=O)[C@@H]2Cc3c([nH]c4ccccc34)C(c3cccc(Cl)c3)N2C1=O` (stereo partly specified), -1.7%. Regarding `CN1CCN(C(=O)c2ccc(-c3cc4nc(NCc5cccnc5)n(C)c(=O)c4s3)cc2)CC1`, the activation was -1.19%. The value for `O=C(CCCOc1ccccc1)NCc1ccco1` was -0.5%; that for `COc1ccc(-c2cc(NC=O)c3ncc(-c4cc(OC)c(OC)c(OC)c4)n3c2)c(OC)c1` was 7.55%. Turning to `O=C(CC(=O)N/N=C\c1cccc(Cl)c1Cl)NCc1ccccc1`, the activation is -2.24%. The value for `Cc1ccc(NC(=O)c2ccco2)cc1` was -2.18%; that for `Cc1ccccc1S(=O)(=O)NC(=O)C1(C)CCN1C(=O)Cc1ccc(Cl)cc1Cl` (stereo unspecified) was -1.27%. In the case of `NC(c1ccccc1)c1csc(NC(=O)Nc2cccc(C(F)(F)F)c2)n1` (stereo unspecified), the activation is 7.09%.

As for `CC(OC(=O)c1ccc([N+](=O)[O-])cc1)C(=O)NCC1CCCCC1` (stereo unspecified), the activation was -1.32%.

With `Cc1ccc(NC(=S)NC(=O)c2ccc(-c3ccccc3)cc2)cc1`, the activation was 8.85% (active). Regarding `COc1ccc(NC(=O)c2sc(=O)n(Cc3ccc(S(=O)(=O)N(C)C)cc3)c2C)cc1`, the activation was -1.44%.

Regarding `CCCCCCCCCCOC(=O)Cn1c(COc2cccc(OC)c2)[n+](C)c2ccccc21`, the activation is 21.1% (active). The value for `COc1ccc(Nc2ncnc3ccc(Br)cc23)c(OC)c1` was 0.1%. With `Cc1ccc2[nH]cc(CCNC(=O)c3ccc([N+](=O)[O-])cc3)c2c1`, the activation was -2.01%. For `COc1cc2ccccc2cc1C(=O)Nc1ccncc1` the value was -0.89%; for `Cc1ccc(CC2(C)C(=O)Nc3ccc(OC(F)(F)F)cc32)cc1` (stereo unspecified), 6.29%. `COc1ccc(Cn2cccc(NC(=O)Nc3ccc(C#N)cc3)c2=O)cc1`: the activation was 8.99% (active). On to `CCOc1ccc(NC(=O)COc2ccc(C(=O)N3CCC(C(N)=O)CC3)cc2OC)cc1`, for which the activation was -1.74%.

`CCN(c1ccccc1)S(=O)(=O)c1ccc(NC(=O)C(C)(C)C)cc1`: the activation is -0.35%. For `O=C(CN1CCOCC1)N/N=C/c1ccc(-c2ccc(Br)cc2)o1` the value was -3.54%; for `Cc1ccc(S(=O)(=O)NCCC(=O)Nc2cccc(S(N)(=O)=O)c2)cc1C`, -1.36%; for `CCOC(=O)c1[nH]c2c(c1-c1ccccc1)C(=O)CC(c1ccc(Cl)cc1)C2` (stereo unspecified), 13.1% (active).

Take `O=C(/C=C/c1c(Cl)cccc1Cl)NCc1ccccc1`: the activation is 19.2% (active). As for `CCCNC(=O)C1(C)CCN(Cc2ccc(Cl)c(Cl)c2)C1` (stereo unspecified), the activation is -2.21%.

On to `CSc1ncccc1C(=O)Nc1nc2ccc(F)cc2s1`, for which the activation was -1.02%.

For `CCc1ccc(-c2cc(C(=O)NN3CCN(C)CC3)c3ccccc3n2)cc1`, the activation is -0.59%.
